Several values for one entry are separate records, joined by “and”; a condition that tells them apart may be missing. Identical values can stand only once. This is part of a sample that, as a whole, favours compounds with a hit. Of some 83,000 tested, about 20% had one in any assay.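 48-hour exposure, single concentration, 96-well plates; percent growth endpoint where 0 means no net growth. Active: below 10.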 A number with no mark means an inactive call. Activity calls are given as the source filed them.
System: HL-60(TB) leukemia
Assay: NCI-60 one-dose screen, 48 h (100 = growth as untreated, 0 = no growth, -100 = all killed)
Conditions: 10 µM unless noted

| Compound | growth |
| --- | --- |
| O=C(NC(=S)Nc1ccc(-c2nc3ccccc3[nH]2)cc1)c1ccc2ccccc2c1 | 40.7% |
| COc1ccc(CCn2cnn3c(=O)c4ccccc4nc3c2=O)cc1OC | 92.4% and 103% |
| CCOC(=O)/C=C1/SC(=Nc2ccc(C#N)cc2)N(Cc2ccco2)C1=O | -26.6% (active) |
| CNc1cc2nc3cc(NC)c(C)cc3cc2cc1C | 18.9% |
| CCN1C(=O)/C(=C/N2N=C(c3ccc(Cl)cc3)CC2c2ccc(OC)cc2)SC1=S (stereo unspecified) | 67.1% |
| Cc1cc(Cl)nc(N(CCNc2ccnc3cc(Cl)ccc23)Cc2ccco2)n1 | -47.7% (active) |
| COC(=O)C(CSC(c1ccccc1)(c1ccccc1)c1ccccc1)NC(=O)C(CC(N)=O)NC(=O)OCc1ccccc1 (stereo unspecified) | -7.75% (active) |
| Cc1cc(=O)[nH]c2c(C#N)cnn12 | 106% |
| O=S(=O)(NCCNc1cc(-c2cn(-c3ccccc3)nc2-c2cccc(O)c2)ccn1)c1ccc(Cl)cc1 | 15.3% |
| N#Cc1c(-c2ccc(Cl)cc2)cc(-c2cc3ccccc3o2)nc1SCC(=O)c1ccc(Cl)cc1 | 123% |
| COc1ccc(CCN(C)CCCC(C#N)(c2ccc(OC)c(OC)c2)C(C)C)cc1OC (stereo unspecified) | 92.4% and 72.5% and 104% |
